# Results taken from PubChem BioAssay (EPA / NIEHS).
# Calls of active or inactive are those of the source. Rule for the calls: active = hit-call score of the fitted dose curve at least 0.9, where 1 is the maximum; inactive = score below 0.9.
# What was measured:
# [1] = ATG_CRE_CIS: Attagene CIS-FACTORIAL HepG2 Assay for human cAMP Responsive Element (CRE) binding protein 3 (AID 2282926); conditions: HepG2 CRE cis-reporter, Attagene multiplexed mRNA; actives raise or lower the signal
# Procedure, shortened: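 Endogenous CRE-binding activity in HepG2 is reported through a cis-regulated transfected reporter. Following a day of exposure, mRNA levels are determined by reverse transcription PCR and fluorescent fragment analysis; fits run in both directions versus DMSO.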
# [2] = target: CCAAT/enhancer-binding protein beta (Homo sapiens) (UniProt P17676); assay: ATG_C_EBP_CIS: Attagene CIS-FACTORIAL HepG2 Assay for human CCAAT/Enhancer Binding Protein (C/EBP) beta (AID 2282927); conditions: HepG2 Attagene cis-factorial transcription factor reporter; actives raise or lower the signal
# Procedure, shortened: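 Transiently transfected HepG2 (MRTU library, endogenous TF-driven promoters); 24 h dosing; total RNA → oligo(dT) RT → PCR → 6-FAM primer extension → HpaI digest → CE; fit bidirectionally vs DMSO.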
# [3] = ATG_CMV_CIS: Attagene CIS-FACTORIAL HepG2 Assay for human CMV (Internal Marker) (AID 2282928); conditions: HepG2 CMV promoter reporter, transcription factor profiling; actives raise or lower the signal;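 note: endpoint acts as a background internal control marker rather than a target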
# Procedure, shortened: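 After transient transfection of HepG2 with reporter transcription units driven by cis-regulatory promoters, cells receive test chemical for 24 h. Labeled reporter amplicons, digested with HpaI, are sized and quantified by capillary electrophoresis against DMSO.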
# [4] = ATG_DR4_LXR_CIS: Attagene CIS-FACTORIAL HepG2 Assay for human Liver X Receptor (LXR), DR4 submotif (AID 2282929); conditions: HepG2 Attagene DR4 cis-reporter, mRNA transcription; actives raise or lower the signal
# Procedure, shortened: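 Measures endogenous transcription factor activity via a DR4-driven reporter transcript in human HepG2 cells. Compounds incubated 24 h; mRNA quantified by RT-PCR and capillary electrophoresis, analysed as gain or loss of signal versus DMSO.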
# [5] = target: Aryl hydrocarbon receptor (Homo sapiens) (UniProt P35869); assay: ATG_Ahr_CIS: Attagene CIS-FACTORIAL HepG2 Assay for human Aryl Hydrocarbon Receptor (Ahr) (AID 2282930); conditions: HepG2 AhR cis-factorial reporter transcription; actives raise or lower the signal
# Procedure, shortened: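 Read-out: reporter mRNA quantified by RT-PCR with fluorescent primer extension and capillary electrophoresis. Human HepG2 liver cells carried transfected cis-promoter reporter units and were exposed to chemical for 24 h; gain or loss fitted relative to DMSO.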
# [6] = ATG_AP_1_CIS: Attagene CIS-FACTORIAL HepG2 Assay for human Activator Protein 1 (AP-1) (AID 2282931); conditions: HepG2 Attagene cis-factorial AP-1 reporter mRNA; actives raise or lower the signal
# Procedure, shortened: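 Bidirectional concentration-response fitting against DMSO controls. Underlying signal: reporter mRNA from cis-promoter constructs in transiently transfected HepG2, measured after 24 h by RT-PCR and capillary electrophoresis.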
# [7] = ATG_AP_2_CIS: Attagene CIS-FACTORIAL HepG2 Assay for human Activator Protein 2 (AP-2) (AID 2282932); conditions: HepG2 AP-2 cis-reporter, Attagene transcription factor profiling; actives raise or lower the signal
# Procedure, shortened: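 HepG2 cells transiently transfected with cis-element reporter units and exposed for 24 h. Reporter mRNA measured by RT-PCR, FAM labelling, HpaI digestion and capillary electrophoresis. Changes in either direction fitted relative to DMSO.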
# [8] = ATG_BRE_CIS: Attagene CIS-FACTORIAL HepG2 Assay for human Bone Morphogenetic Protein (BMP) Response Element (BRE) (AID 2282933); conditions: HepG2 BMP response element reporter, Attagene transcription factor profiling; actives raise or lower the signal
# Procedure, shortened: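 A HepG2 multiplex reporter system measured inducible reporter mRNA 24 h post-dosing. Detection: RT-PCR, 6-FAM primer extension, HpaI digestion, capillary electrophoresis. Activity fitted bidirectionally relative to DMSO.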
# [9] = target: Transcription factor E2F1 (Homo sapiens) (UniProt Q01094); assay: ATG_E2F_CIS: Attagene CIS-FACTORIAL HepG2 Assay for human E2F Transcription Factor 1 (AID 2282935); conditions: HepG2 Attagene cis-reporter, E2F reporter RNA transcripts; actives raise or lower the signal
# Procedure, shortened: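 Endogenous E2F1 activity read through cis-promoter reporter units transfected into HepG2. After 24 h compound treatment, reporter mRNA measured by RT-PCR, HpaI digestion and capillary electrophoresis. Bidirectional fit versus DMSO.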
# [10] = ATG_E_Box_CIS: Attagene CIS-FACTORIAL HepG2 Assay for human Enhancer Box (E-box) (AID 2282936); conditions: HepG2 E-box cis-reporter transcription, actives raise or lower the signal
# Procedure, shortened: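 HepG2 cells transiently transfected with multiplexed cis-element reporter units, dosed 24 h; reporter mRNA quantified by RT-PCR, 6-FAM labelling, HpaI digestion and capillary electrophoresis. E-box (USF1) signal fitted bidirectionally vs DMSO.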
# [11] = ATG_M_61_CIS: Attagene CIS-FACTORIAL HepG2 Assay for M61 Transcription Factor (Internal Marker) (AID 2282937); conditions: HepG2 Attagene CIS-FACTORIAL M61 internal marker reporter; actives raise or lower the signal
# Procedure, shortened: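 Fluorescence from labelled cDNA fragments, separated by capillary electrophoresis, quantifies reporter induction. HepG2 cells bearing transiently transfected cis-promoter MRTUs were incubated with test chemical for 24 h; DMSO defined baseline for gain/loss fitting.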
# [12] = ATG_EGR_CIS: Attagene CIS-FACTORIAL HepG2 Assay for human Early Growth Response 1 (EGR1) (AID 2282938); conditions: HepG2 Attagene CIS-FACTORIAL EGR reporter mRNA; actives raise or lower the signal
# Procedure, shortened: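 Cell-based multiplex transcription assay: HepG2 carrying transfected cis-element reporter units, 24 h chemical treatment. Fluorescence from capillary electrophoresis of RT-PCR products gives mRNA levels; fitting is bidirectional relative to DMSO.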
# [13] = ATG_M_19_CIS: Attagene CIS-FACTORIAL HepG2 Assay for M19 Transcription Factor (Internal Marker) (AID 2282939); conditions: HepG2 Attagene CIS-FACTORIAL M19 internal marker reporter; actives raise or lower the signal
# Procedure, shortened: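 Chemical-treated HepG2 (24 h) with MRTU constructs; reporter transcripts detected by fluorescent RT-PCR fragment analysis on capillary electrophoresis. Internal background marker, DMSO as baseline.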
# [14] = ATG_Ets_CIS: Attagene CIS-FACTORIAL HepG2 Assay for human Erythroblast Transformation Specific (ETS) (AID 2282941); conditions: HepG2 ETS cis-reporter transcription, actives raise or lower the signal
# Procedure, shortened: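 Human HepG2 hepatoma cells were transiently transfected with promoter-driven reporter constructs and treated for 24 hours. Reporter transcripts were quantified by RT-PCR with fluorescent primer extension; bidirectional curve fitting used DMSO as reference.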
# [15] = target: Hepatocyte nuclear factor 3-beta (Homo sapiens) (UniProt Q9Y261); assay: ATG_FoxA2_CIS: Attagene CIS-FACTORIAL HepG2 Assay for human Forkhead box A2 (FOXA2) (AID 2282942); conditions: HepG2 cis-reporter transcription factor activity, 24 h; actives raise or lower the signal
# Procedure, shortened: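 In transiently transfected human HepG2 cells, promoter-driven reporter mRNA levels after 24 h chemical exposure are determined via RT-PCR with capillary electrophoresis. DMSO serves as baseline for bidirectional fitting.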
# [16] = ATG_FoxO_CIS: Attagene CIS-FACTORIAL HepG2 Assay for human Forkhead box O (FoxO) (AID 2282943); conditions: HepG2 Attagene cis-reporter, FoxO element, mRNA; actives raise or lower the signal
# Procedure, shortened: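 Read-out: fluorescence of 6-FAM-labelled reporter cDNA fragments resolved by capillary electrophoresis. Transiently transfected HepG2 cells were dosed for 24 h; activity fitted in both directions relative to DMSO controls.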
# [17] = ATG_GATA_CIS: Attagene CIS-FACTORIAL HepG2 Assay for human GATA Binding Protein (AID 2282944); conditions: HepG2 GATA cis-element reporter, Attagene multiplex mRNA; actives raise or lower the signal
# Procedure, shortened: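 Transfected cis-reporter HepG2 cells were treated with chemicals for 24 hours. Total RNA was then converted to cDNA, amplified with reporter-specific primers and analysed by fluorescent capillary electrophoresis, using DMSO-treated wells as baseline.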
# [18] = ATG_GLI_CIS: Attagene CIS-FACTORIAL HepG2 Assay for human Zinc Finger Protein GLI1 (AID 2282945); conditions: HepG2, Attagene cis-factorial reporter mRNA, GLI element; actives raise or lower the signal
# Procedure, shortened: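 Transiently transfected HepG2 cells report endogenous transcription factor activity via cis-element-driven reporter units. After 24 h compound exposure, reporter mRNA was measured by RT-PCR with capillary electrophoresis; bidirectional fitting against DMSO baseline.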
# [19] = ATG_ERE_CIS: Attagene CIS-FACTORIAL HepG2 Assay for Estrogen Response Element (ERE) (AID 2282940); conditions: HepG2 ERE cis-reporter, Attagene RNA transcript; actives raise or lower the signal
# Procedure, shortened: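 Human liver cells (HepG2) bearing transiently transfected, promoter-regulated reporter units were exposed 24 h. Reporter mRNA induction was detected by capillary electrophoresis of labelled RT-PCR products and fitted bidirectionally to DMSO.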
# Chain of Aryl hydrocarbon receptor (Homo sapiens) (P35869 whole entry, looked up): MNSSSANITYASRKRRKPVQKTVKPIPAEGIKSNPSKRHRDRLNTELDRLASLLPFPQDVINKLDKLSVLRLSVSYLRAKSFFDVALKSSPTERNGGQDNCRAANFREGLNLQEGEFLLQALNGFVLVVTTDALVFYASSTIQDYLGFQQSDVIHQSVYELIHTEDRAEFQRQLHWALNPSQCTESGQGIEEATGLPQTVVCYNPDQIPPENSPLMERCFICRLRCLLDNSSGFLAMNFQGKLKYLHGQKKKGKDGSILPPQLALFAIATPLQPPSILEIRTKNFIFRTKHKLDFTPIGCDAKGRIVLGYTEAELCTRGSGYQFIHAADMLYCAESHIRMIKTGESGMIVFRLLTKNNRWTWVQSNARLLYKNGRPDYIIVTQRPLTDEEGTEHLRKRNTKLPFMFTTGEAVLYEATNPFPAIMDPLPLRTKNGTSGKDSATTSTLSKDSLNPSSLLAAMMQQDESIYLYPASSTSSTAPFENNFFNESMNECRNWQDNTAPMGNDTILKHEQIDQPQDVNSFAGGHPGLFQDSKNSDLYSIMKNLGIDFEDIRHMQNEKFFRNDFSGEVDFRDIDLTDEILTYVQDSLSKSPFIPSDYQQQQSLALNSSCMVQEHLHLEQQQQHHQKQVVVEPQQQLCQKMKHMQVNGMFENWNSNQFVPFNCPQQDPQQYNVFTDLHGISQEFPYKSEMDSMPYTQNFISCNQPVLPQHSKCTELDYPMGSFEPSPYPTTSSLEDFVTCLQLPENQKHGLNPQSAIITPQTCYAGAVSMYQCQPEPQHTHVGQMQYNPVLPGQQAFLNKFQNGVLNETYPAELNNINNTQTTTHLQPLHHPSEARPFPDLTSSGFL
# Chain of CCAAT/enhancer-binding protein beta (Homo sapiens) (P17676 whole entry, looked up): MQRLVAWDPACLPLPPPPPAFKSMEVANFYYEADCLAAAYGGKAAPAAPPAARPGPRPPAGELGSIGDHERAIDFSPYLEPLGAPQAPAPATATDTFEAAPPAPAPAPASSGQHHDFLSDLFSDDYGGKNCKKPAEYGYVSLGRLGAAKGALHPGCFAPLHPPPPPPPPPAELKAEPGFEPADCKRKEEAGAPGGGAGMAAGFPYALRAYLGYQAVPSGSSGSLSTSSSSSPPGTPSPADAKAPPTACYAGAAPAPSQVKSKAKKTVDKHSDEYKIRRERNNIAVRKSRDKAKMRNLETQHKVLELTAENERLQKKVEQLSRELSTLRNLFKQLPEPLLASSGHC
# Chain of Transcription factor E2F1 (Homo sapiens) (Q01094 whole entry, looked up): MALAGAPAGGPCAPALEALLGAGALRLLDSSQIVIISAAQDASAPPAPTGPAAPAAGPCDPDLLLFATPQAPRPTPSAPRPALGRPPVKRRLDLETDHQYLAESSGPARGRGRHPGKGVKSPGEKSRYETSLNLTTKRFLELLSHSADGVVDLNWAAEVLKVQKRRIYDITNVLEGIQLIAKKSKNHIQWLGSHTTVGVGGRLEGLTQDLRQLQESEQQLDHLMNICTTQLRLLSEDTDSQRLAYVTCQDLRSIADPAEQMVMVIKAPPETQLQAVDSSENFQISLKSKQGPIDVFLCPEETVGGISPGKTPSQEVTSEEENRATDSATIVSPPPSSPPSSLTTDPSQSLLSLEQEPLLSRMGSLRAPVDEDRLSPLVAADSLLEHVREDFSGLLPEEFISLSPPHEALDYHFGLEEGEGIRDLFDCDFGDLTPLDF
# Chain of Hepatocyte nuclear factor 3-beta (Homo sapiens) (Q9Y261 whole entry, looked up): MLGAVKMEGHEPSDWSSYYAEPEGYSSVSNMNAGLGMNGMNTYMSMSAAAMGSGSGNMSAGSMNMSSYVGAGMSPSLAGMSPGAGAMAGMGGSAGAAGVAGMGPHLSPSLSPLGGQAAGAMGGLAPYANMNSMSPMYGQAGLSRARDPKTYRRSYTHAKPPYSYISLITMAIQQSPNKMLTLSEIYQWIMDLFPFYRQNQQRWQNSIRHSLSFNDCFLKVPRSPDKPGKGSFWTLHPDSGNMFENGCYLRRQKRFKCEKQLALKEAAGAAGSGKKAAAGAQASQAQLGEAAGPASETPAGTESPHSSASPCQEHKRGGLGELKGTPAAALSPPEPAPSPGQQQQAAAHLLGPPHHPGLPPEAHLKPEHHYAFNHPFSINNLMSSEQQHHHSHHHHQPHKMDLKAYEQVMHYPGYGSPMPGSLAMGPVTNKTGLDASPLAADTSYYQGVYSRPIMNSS
compound,measurement,setting,value
CC(C)Oc1ccccc1O,outcome,[1],inactive
same,outcome,[2],inactive
same,outcome,[3],inactive
same,outcome,[4],inactive
same,AC50,[5],47.8 µM (active)
same,outcome,[6],inactive
same,outcome,[7],inactive
same,outcome,[8],inactive
same,outcome,[9],inactive
same,outcome,[10],inactive
same,outcome,[11],inactive
same,outcome,[12],inactive
same,outcome,[13],inactive
same,outcome,[14],inactive
same,outcome,[15],inactive
same,outcome,[16],inactive
same,outcome,[17],inactive
same,outcome,[18],inactive
COc1nc(C)nc(N)n1,outcome,[1],inactive
same,outcome,[2],inactive
same,outcome,[3],inactive
same,outcome,[4],inactive
same,outcome,[5],inactive
same,outcome,[6],inactive
same,outcome,[7],inactive
same,outcome,[8],inactive
same,outcome,[9],inactive
same,outcome,[10],inactive
same,outcome,[11],inactive
same,outcome,[12],inactive
same,outcome,[13],inactive
same,outcome,[19],inactive
same,outcome,[14],inactive
same,outcome,[15],inactive
same,outcome,[16],inactive
same,outcome,[17],inactive
same,outcome,[18],inactive
c1cc(C(c2ccc(OCC3CO3)cc2)c2ccc(OCC3CO3)cc2)ccc1OCC1CO1 (centres undefined),AC50,[1],25.2 µM (active)
same,outcome,[2],inactive
same,AC50,[3],26.3 µM (active)
same,AC50,[4],53.2 µM (active)
same,outcome,[5],inactive
same,AC50,[6],19.8 µM (active)
same,AC50,[7],8.7 µM (active)
same,outcome,[8],inactive
same,outcome,[9],inactive
same,AC50,[10],100 µM (active)
same,outcome,[11],inactive
same,AC50,[12],8.73 µM (active)
same,AC50,[13],175 µM (active)
same,outcome,[19],inactive
same,outcome,[14],inactive
same,AC50,[15],185 µM (active)
same,outcome,[18],inactive
NC(N)=NC(=O)c1nc(Cl)c(N)nc1N,outcome,[1],inactive
same,outcome,[2],inactive
same,outcome,[3],inactive
same,AC50,[4],149 µM (active)
same,outcome,[5],inactive
same,outcome,[6],inactive
same,outcome,[7],inactive
same,outcome,[8],inactive
same,outcome,[9],inactive
same,outcome,[10],inactive
same,outcome,[11],inactive
same,outcome,[12],inactive
same,outcome,[13],inactive
same,outcome,[19],inactive
same,outcome,[14],inactive
same,outcome,[15],inactive
same,outcome,[16],inactive
same,outcome,[17],inactive
same,outcome,[18],inactive
CC(=O)OCCC(C)CC(C)(C)C (centres undefined),outcome,[1],inactive
same,outcome,[2],inactive
same,outcome,[3],inactive
same,outcome,[4],inactive
same,outcome,[5],inactive
same,outcome,[6],inactive
same,outcome,[7],inactive
same,outcome,[8],inactive
same,outcome,[9],inactive
same,outcome,[10],inactive
same,outcome,[11],inactive
same,outcome,[12],inactive
same,outcome,[13],inactive
same,outcome,[19],inactive
same,outcome,[14],inactive
same,outcome,[15],inactive
same,outcome,[16],inactive
same,outcome,[17],inactive
same,outcome,[18],inactive
CC1CCC2CC1C2(C)C (centres undefined),outcome,[1],inactive
same,outcome,[2],inactive
same,outcome,[3],inactive
same,outcome,[4],inactive
same,outcome,[5],inactive
same,outcome,[6],inactive
same,outcome,[7],inactive
same,outcome,[8],inactive
same,outcome,[9],inactive
same,outcome,[10],inactive
same,outcome,[11],inactive
same,outcome,[12],inactive
same,outcome,[13],inactive
same,outcome,[14],inactive
same,outcome,[15],inactive
same,outcome,[16],inactive
same,outcome,[17],inactive
same,outcome,[18],inactive
O=C(COc1ccc(Cl)cc1)N1CCN(Cc2ccc3c(c2)OCO3)CC1,outcome,[1],inactive
same,outcome,[2],inactive
same,AC50,[3],24.9 µM (active)
same,outcome,[4],inactive
same,outcome,[5],inactive
same,outcome,[6],inactive
same,outcome,[7],inactive
same,AC50,[8],93.6 µM (active)
same,outcome,[9],inactive
same,outcome,[10],inactive
same,outcome,[11],inactive
same,AC50,[12],32.1 µM (active)
same,outcome,[13],inactive
same,outcome,[19],inactive
same,outcome,[14],inactive
same,outcome,[15],inactive
same,outcome,[16],inactive
same,outcome,[17],inactive
same,outcome,[18],inactive
